In PubChem BioAssay (NCATS):
Records with an inconclusive call do not appear. Active and inactive are the calls of the source. Unless noted, the call rests on the fitted dose curve; in most records, active means well fitted inhibition curve with a large enough effect; inconclusive means small, poorly fitted or top-dose-only effect; inactive means no such curve, though single readings can be large or run the other way.

Experiments:
[1] = biological target: Cytochrome P450 1A2 (Homo sapiens) (UniProt P05177); test: p450-cyp1a2 (AID 410; calls by dose curve)
Chain of Cytochrome P450 1A2 (Homo sapiens) (P05177 whole entry, looked up): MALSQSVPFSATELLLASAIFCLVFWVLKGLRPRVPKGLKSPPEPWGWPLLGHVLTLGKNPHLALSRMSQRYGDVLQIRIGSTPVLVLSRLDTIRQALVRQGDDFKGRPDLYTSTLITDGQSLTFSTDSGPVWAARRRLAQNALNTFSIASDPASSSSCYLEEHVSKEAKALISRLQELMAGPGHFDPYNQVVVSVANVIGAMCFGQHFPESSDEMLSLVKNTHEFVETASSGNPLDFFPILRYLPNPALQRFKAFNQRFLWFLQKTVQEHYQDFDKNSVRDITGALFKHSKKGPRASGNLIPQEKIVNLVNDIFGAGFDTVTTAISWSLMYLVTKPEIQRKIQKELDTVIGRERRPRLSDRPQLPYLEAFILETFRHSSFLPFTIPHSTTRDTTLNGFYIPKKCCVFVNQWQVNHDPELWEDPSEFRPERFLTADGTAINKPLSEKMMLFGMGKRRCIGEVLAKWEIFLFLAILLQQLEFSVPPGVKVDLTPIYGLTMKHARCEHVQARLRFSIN
Outline: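 Luminescent readout of luciferin formed from Luciferin-ME by human CYP1A2; data normalized against complete inhibition by 57 uM furafylline. Enzyme 20nM, substrate 100uM at Km, 100mM KPO4 buffer, 60 min reaction at room temperature.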

[2] = biological target: Glucocorticoid receptor (Homo sapiens) (UniProt P04150); test: GR-EFC Redistribution (AID 451; calls by dose curve; further: potency means the concentration at half of the fitted maximal effect); conditions: CHO-K1 GR-EFC translocation, beta-gal luminescence, 2 h
Chain of Glucocorticoid receptor (Homo sapiens) (P04150 whole entry, looked up, the tested form may be a part): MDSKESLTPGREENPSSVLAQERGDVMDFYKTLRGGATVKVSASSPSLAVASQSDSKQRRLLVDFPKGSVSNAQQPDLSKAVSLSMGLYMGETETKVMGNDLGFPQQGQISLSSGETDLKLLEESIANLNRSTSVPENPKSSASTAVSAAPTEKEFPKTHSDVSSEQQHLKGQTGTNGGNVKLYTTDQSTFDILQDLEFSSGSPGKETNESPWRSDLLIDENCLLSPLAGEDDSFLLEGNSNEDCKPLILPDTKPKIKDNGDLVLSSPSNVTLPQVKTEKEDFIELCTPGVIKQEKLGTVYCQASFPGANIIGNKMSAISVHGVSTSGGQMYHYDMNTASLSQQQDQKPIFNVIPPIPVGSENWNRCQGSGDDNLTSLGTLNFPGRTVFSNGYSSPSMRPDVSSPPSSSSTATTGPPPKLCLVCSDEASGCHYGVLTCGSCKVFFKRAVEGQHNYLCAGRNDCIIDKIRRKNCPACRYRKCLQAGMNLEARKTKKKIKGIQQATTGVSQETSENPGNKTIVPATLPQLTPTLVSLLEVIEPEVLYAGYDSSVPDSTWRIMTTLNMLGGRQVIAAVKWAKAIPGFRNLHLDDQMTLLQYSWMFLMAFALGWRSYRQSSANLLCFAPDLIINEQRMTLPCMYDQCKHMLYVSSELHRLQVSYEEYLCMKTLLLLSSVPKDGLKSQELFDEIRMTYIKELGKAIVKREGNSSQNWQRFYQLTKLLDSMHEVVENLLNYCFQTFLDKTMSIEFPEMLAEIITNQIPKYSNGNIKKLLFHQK
Outline: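 CHO-K1 cells stably expressing nuclear-localized β-gal enzyme acceptor and GR fused C-terminally to the enzyme donor fragment; ligand-driven nuclear translocation restores β-gal by complementation. Compounds titrated up to 46 uM final, 2 h at 37 °C; luminescence read.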

[3] = biological target: 3',5'-cyclic-AMP phosphodiesterase 4B (Homo sapiens) (UniProt Q07343); test: qHTS Assay for Inhibitors of PDE-IV (AID 607; active means well fitted activation curve with a large enough effect in the main read-out, with a control signal flat, not every such curve was filed as active)
Chain of 3',5'-cyclic-AMP phosphodiesterase 4B (Homo sapiens) (Q07343 whole entry, looked up): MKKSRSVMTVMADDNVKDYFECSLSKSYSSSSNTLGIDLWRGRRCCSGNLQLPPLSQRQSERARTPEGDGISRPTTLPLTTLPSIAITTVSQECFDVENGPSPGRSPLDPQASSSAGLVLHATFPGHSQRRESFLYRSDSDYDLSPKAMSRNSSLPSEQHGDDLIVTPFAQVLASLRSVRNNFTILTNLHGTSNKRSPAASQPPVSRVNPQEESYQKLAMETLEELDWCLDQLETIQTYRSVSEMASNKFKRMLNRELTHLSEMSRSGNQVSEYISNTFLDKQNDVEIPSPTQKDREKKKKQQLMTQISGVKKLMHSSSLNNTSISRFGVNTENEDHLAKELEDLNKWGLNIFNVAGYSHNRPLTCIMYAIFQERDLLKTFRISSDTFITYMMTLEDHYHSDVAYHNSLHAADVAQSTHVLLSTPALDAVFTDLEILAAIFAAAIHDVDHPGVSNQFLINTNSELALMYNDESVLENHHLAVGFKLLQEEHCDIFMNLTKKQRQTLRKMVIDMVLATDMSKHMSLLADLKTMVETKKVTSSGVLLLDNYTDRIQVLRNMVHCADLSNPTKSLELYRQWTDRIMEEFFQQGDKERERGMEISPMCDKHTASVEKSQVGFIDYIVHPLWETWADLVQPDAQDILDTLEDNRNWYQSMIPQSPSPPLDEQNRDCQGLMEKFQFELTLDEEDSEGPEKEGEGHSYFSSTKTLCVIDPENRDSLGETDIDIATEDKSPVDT
Outline: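 HEK293 ACTOne cells with CNG channel (1000/well), endogenous PDE4; membrane potential dye, compounds up to 22.9 uM final. Fluorescence Ex 535/Em 590; RO 20-1724 (100 uM final) as reference.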

[4] = biological target: Cytochrome P450 2C19 (Homo sapiens) (UniProt P33261); test: qHTS Assay for Inhibitors and Substrates of Cytochrome P450 2C19 (AID 899); further: nearly all actives have a fitted effect of over 60% in size
Chain of Cytochrome P450 2C19 (Homo sapiens) (P33261 whole entry, looked up): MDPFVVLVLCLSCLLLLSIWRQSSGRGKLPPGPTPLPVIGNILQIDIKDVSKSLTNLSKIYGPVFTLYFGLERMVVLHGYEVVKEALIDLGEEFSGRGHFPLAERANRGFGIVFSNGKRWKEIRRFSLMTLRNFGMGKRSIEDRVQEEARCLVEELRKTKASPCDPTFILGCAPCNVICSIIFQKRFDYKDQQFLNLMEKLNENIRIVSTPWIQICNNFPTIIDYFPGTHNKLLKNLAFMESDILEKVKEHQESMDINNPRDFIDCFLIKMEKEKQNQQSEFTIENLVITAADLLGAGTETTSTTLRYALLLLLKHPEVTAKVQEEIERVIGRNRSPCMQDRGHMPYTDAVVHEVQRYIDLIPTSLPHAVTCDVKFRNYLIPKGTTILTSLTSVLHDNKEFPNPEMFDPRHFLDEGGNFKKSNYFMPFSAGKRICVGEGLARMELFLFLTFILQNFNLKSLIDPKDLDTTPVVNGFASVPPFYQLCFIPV
Outline: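 Human CYP2C19 (5nM) with Luciferin-H EGE at 10uM (its KM) in 50mM KPO4 was preincubated with compound for 10 min at 37C. NADPH regeneration started a 60 min 37C reaction. Luciferin was read by luminescence, normalized to 57uM ketoconazole.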

[5] = biological target: Cytochrome P450 2C9 (Homo sapiens) (UniProt P11712); test: qHTS Assay for Inhibitors and Substrates of Cytochrome P450 2C9 (AID 883); further: nearly all actives have a fitted effect of over 60% in size
Chain of Cytochrome P450 2C9 (Homo sapiens) (P11712 whole entry, looked up): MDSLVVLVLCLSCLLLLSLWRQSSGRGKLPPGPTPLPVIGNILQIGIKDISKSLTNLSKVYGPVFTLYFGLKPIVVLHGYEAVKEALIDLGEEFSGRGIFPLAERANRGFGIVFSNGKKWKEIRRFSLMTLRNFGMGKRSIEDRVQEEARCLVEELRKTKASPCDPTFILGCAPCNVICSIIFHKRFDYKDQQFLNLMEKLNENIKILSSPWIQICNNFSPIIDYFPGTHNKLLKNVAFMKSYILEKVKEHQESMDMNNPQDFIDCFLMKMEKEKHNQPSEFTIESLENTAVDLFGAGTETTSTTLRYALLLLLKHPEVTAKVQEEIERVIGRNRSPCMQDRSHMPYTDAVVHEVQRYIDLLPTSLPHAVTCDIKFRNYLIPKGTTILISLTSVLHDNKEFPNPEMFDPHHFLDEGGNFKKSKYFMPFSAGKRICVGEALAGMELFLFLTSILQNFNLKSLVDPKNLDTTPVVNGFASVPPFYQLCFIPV
Outline: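 Human CYP2C9 (10nM) hydroxylated Luciferin-H (100uM, at its KM) to luciferin in 25mM KPO4. Compound was preincubated 10 min at 37C, then NADPH regeneration started a 60 min reaction at 37C. Luminescence was read after detection reagent, normalized to 57uM sulphaphenazole.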

[6] = biological target: Cytochrome P450 2D6 (Homo sapiens) (UniProt P10635); test: qHTS Assay for Inhibitors and Substrates of Cytochrome P450 2D6 (AID 891);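 further: luciferin methyl ether substrate demethylated by CYP2D6 with NADPH regeneration; nearly all actives have a fitted effect of over 60% in size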
Chain of Cytochrome P450 2D6 (Homo sapiens) (P10635 whole entry, looked up): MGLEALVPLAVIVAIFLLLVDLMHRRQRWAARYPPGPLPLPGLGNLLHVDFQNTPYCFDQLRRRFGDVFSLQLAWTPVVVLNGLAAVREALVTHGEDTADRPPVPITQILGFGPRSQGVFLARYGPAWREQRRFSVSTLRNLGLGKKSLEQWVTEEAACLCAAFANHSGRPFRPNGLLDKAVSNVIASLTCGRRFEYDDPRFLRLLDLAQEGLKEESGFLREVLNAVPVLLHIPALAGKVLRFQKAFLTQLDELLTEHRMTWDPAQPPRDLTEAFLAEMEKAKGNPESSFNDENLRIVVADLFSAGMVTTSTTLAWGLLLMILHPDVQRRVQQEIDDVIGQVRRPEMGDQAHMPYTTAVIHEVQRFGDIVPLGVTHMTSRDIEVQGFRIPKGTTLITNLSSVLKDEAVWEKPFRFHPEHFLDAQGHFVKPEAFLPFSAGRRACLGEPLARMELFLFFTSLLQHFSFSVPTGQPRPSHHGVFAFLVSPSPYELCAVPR
Outline: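 Human CYP2D6 (5 nM) with 30 uM Luciferin-ME EGE (at Km) in 100 mM KPO4, compound preincubated 10 min, then NADPH regeneration system for 60 min at room temperature. Luciferin read by luminescence; normalized to 1.43 uM quinidine.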

[7] = biological target: Mitogen-activated protein kinase 10 (Mus musculus) (UniProt Q61831); test: JNK3 AlphaScreen Assay (AID 530; active means well fitted curve in either direction with a large enough effect, not every such curve was filed as active;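 further: kinase came from lysate of stimulated human HepG2 cells; signal reports phosphorylation of biotinylated GST-cJun 1-79 at Ser73 with 10 µM ATP; series mostly up to about 57 µM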)
Outline: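 Inhibitors reduce antibody binding to phosphorylated biotin-cJun, lowering AlphaScreen luminescence. Lysates from HepG2 cells pre-activated by IL-1beta plus TNF-alpha supplied JNK3; compounds were titrated.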

Measured: Potency

NCCC[C@@H](CC(=O)N[C@@H]1CCNC[C@H]1C(=O)N[C@H](CC(=O)N[C@@H](CCC(=O)O)CC(=O)O)Cc1c[nH]c2ccccc12)NC(=O)C[C@H](Cc1c[nH]c2ccccc12)NC(=O)[C@@H]1CNCC[C@H]1N
inactive: [1] | [2] > 46 µM | [3] | [4]

CC(C)[C@@H](CC(=O)N[C@@H]1CCCC[C@H]1C(=O)N[C@H](CC(=O)N[C@@H](CCC(=O)O)CC(=O)O)Cc1c[nH]c2ccccc12)NC(=O)C[C@H](Cc1c[nH]c2ccccc12)NC(=O)[C@@H]1CNCC[C@H]1N
inactive: [1] | [2] > 46 µM | [3] | [5] | [6] | [4]

CC(C)C[C@@H](CC(=O)N[C@H](CC(=O)N[C@@H]1CCCC[C@H]1C(=O)N[C@H](CC(=O)N[C@@H](CCC(=O)O)CC(=O)O)CC(C)C)C(C)C)NC(=O)[C@@H]1CNCC[C@H]1N
inactive: [1] | [2] > 46 µM | [3] | [5] | [6]

CC(C)C[C@@H](CC(=O)N[C@@H](CCCN)CC(=O)N[C@@H]1CCCC[C@H]1C(=O)N[C@H](CC(=O)N[C@@H](CCC(=O)O)CC(=O)O)CC(C)C)NC(=O)[C@@H]1CCCC[C@H]1N
inactive: [1] | [2] > 46 µM | [3] | [5] | [6] | [4]

CC(C)C[C@@H](CC(=O)N[C@@H](CCC(=O)O)CC(=O)O)NC(=O)[C@@H]1CNCC[C@H]1NC(=O)C[C@H](CCCN)NC(=O)C[C@H](CO)NC(=O)[C@@H]1CNCC[C@H]1N
inactive: [1] | [2] > 46 µM | [7] | [6]

CC(C)C[C@@H](CC(=O)N[C@@H](CCC(=O)O)CC(=O)O)NC(=O)[C@@H]1CCCC[C@H]1NC(=O)C[C@@H](NC(=O)C[C@H](Cc1c[nH]c2ccccc12)NC(=O)[C@@H]1CNCC[C@H]1N)C(C)C
inactive: [1] | [2] > 46 µM | [7] | [5] | [6] | [4]

CC(C)C[C@@H](CC(=O)N[C@@H](CCCN)CC(=O)N[C@@H]1CCCC[C@H]1C(=O)N[C@H](CC(=O)N[C@@H](CCC(=O)O)CC(=O)O)Cc1ccccc1)NC(=O)[C@@H]1CCCC[C@H]1N
inactive: [1] | [2] > 46 µM | [7] | [3] | [6]

CC(C)C[C@@H](CC(=O)N[C@@H](CCCN)CC(=O)N[C@@H]1CCCC[C@H]1C(=O)N[C@H](CC(=O)N[C@@H](CCC(=O)O)CC(=O)O)Cc1c[nH]c2ccccc12)NC(=O)[C@@H]1CCCC[C@H]1N
inactive: [1] | [2] > 46 µM | [3] | [6] | [4]

CC(C)C[C@@H](CC(=O)N[C@@H](CCC(=O)O)CC(=O)O)NC(=O)[C@@H]1CNCC[C@H]1NC(=O)C[C@@H](NC(=O)C[C@H](Cc1c[nH]c2ccccc12)NC(=O)[C@@H]1CCCC[C@H]1N)C(C)C
inactive: [1] | [2] > 46 µM | [3] | [5] | [6] | [4]

NCCC[C@@H](CC(=O)N[C@@H]1CCCC[C@H]1C(=O)N[C@H](CC(=O)N[C@@H](CCC(=O)O)CC(=O)O)Cc1c[nH]c2ccccc12)NC(=O)C[C@H](Cc1c[nH]c2ccccc12)NC(=O)[C@@H]1CCCC[C@H]1N
inactive: [1] | [2] > 46 µM | [3] | [5] | [6] | [4]

NCCC[C@@H](CC(=O)N[C@@H]1CCNC[C@H]1C(=O)N[C@H](CC(=O)N[C@@H](CCC(=O)O)CC(=O)O)Cc1c[nH]c2ccccc12)NC(=O)C[C@H](CO)NC(=O)[C@@H]1CNCC[C@H]1N
inactive: [1] | [2] > 46 µM | [7] | [3] | [6] | [4]

CC(C)C[C@@H](CC(=O)N[C@H](CC(=O)N[C@@H]1CCNC[C@H]1C(=O)N[C@H](CC(=O)N[C@@H](CCC(=O)O)CC(=O)O)CC(C)C)C(C)C)NC(=O)[C@@H]1CNCC[C@H]1N
inactive: [1] | [2] > 46 µM | [7] | [6] | [4]

CC(C)C[C@@H](CC(=O)N[C@@H](CCC(=O)O)CC(=O)O)NC(=O)[C@@H]1CNCC[C@H]1NC(=O)C[C@H](CCCN)NC(=O)C[C@H](Cc1c[nH]c2ccccc12)NC(=O)[C@@H]1CNCC[C@H]1N
inactive: [1] | [2] > 46 µM | [7] | [5] | [6] | [4]

CC(C)[C@@H](CC(=O)N[C@@H]1CCNC[C@H]1C(=O)N[C@H](CC(=O)N[C@@H](CCC(=O)O)CC(=O)O)Cc1c[nH]c2ccccc12)NC(=O)C[C@H](Cc1c[nH]c2ccccc12)NC(=O)[C@@H]1CNCC[C@H]1N
inactive: [1] | [2] > 46 µM | [5] | [6] | [4]
